Only some compounds are listed: those with a hit (about 11% of all), similar ones and a draw of the others.
AmpC inh detg: inhibitors of E. coli AmpC beta-lactamase with detergent; AmpC hydrolysis of nitrocefin, absorbance 480 nm, 0.01% Triton; Potency, µM (titrated, usually from 114 µM), without a hit: at the top dose activity change, negative = inhibition, hits mostly inhibitors; hit rate 0.041% among 370,000;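 also: 0% = no-compound wells and -100% = no-enzyme wells; nearly all actives have a fitted effect of over 25% in size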
Target sequence (P00811 whole entry, looked up): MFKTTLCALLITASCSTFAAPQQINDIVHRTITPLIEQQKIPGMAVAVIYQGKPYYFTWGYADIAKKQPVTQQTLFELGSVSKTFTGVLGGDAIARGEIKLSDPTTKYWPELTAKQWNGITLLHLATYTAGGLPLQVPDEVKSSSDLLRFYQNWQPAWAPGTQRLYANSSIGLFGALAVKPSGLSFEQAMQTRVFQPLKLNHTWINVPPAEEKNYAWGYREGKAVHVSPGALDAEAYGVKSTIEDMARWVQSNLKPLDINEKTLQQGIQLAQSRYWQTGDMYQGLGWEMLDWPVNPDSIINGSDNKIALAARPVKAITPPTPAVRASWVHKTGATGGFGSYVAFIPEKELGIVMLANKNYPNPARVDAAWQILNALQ
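AmpC (5.3 nM in the dispensed reagent) in 20 mM phosphate pH 7.0 with 0.01% (detergent screen) or 0.0001% Triton X-100 was preincubated with compounds for 15 min at room temperature. Nitrocefin was then added from an 800 uM solution, and hydrolysis was followed at 480 nm.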
HCV inhibitor: HCV inhibition | hit rate 3.4% among 340,000 | Huh7.5.1 HCVcc-Cre infection, luciferase reporter, 44 h | Potency, µM (titrated, usually from 41.8 µM), inactives show at the highest dose activity change, negative = inhibition, most hits filed as inhibitors
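Cells (1,000/well) were plated 4 h before compound, then infected with HCVcc-Cre virus (~0.5 moi). After 44 h further culture, infection was read as luciferase luminescence following a 15 min substrate incubation at room temperature.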
AmpC inh no detg: AmpC beta-lactamase inhibition without detergent. AmpC nitrocefin hydrolysis, absorbance 480 nm, 0.0001% Triton. Potency, µM (top dose mostly 57.1 µM), inactives show top-dose activity change, negative = inhibition, actives largely listed as inhibitors. hit rate 0.52% among 330,000. AID 485341;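 also: plate controls were no compound for no effect and no enzyme for full effect; nearly all actives have a fitted effect of over 20% in size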
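20 mM phosphate pH 7.0 + 0.01% (detergent screen) or 0.0001% Triton X-100; 5.3 nM AmpC reagent; cpd preinc 15 min RT; nitrocefin (800 uM stock) to start; A480 q20 s × 4 min; Activity was normalised to no-enzyme and no-compound control wells.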
AMA1-RON2 inh: disrupts binding of P. falciparum AMA1 to RON2. AlphaScreen AMA1-biotinylated RON2 peptide binding. Potency, µM (series often up to 58.2 µM), inactives show at the highest dose activity change, negative = inhibition, actives largely listed as inhibitors. hit rate 0.2% among 360,000;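 also: 0% = vehicle wells and -100% = peptide control; nearly all actives have a fitted effect of over 45% in size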
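AMA1 (3D7) with his tag at 25 nM final met compounds first, then biotinylated RON2 peptide at 25 nM; detection used donor plus acceptor beads, 10 µg/mL apiece, read by AlphaScreen after 30 min at room temperature.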
Pf growth 48h: P. falciparum growth inhibition at 48 hours (one generation); P. falciparum luciferase growth in erythrocytes, 48 h; hit rate 5.9% among 310,000; Potency, µM (series often up to 28.7 µM), inactives show at the highest dose activity change, negative = inhibition, most hits filed as inhibitors
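Luciferase-expressing parasites in RBCs, 2% Hct / 0.1% parasitemia final; RPMI 1640 + 0.5% Albumax; 37 C, 5% CO2, one generation; luminescence read-out, lower signal = inhibition.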
Pf growth 96h: P. falciparum growth inhibition at 96 hour, primary screen for plastid delayed-death inhibitors; P. falciparum luciferase reporter growth, 96 h; Potency, µM (top dose mostly 28.7 µM), for inactives: top-dose activity change, negative = inhibition, most hits filed as inhibitors; hit rate 6.9% among 320,000; AID 504834
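Delayed-death screen, second-generation endpoint: infected erythrocytes, 2% hematocrit, 0.05% parasitemia final; 96 hours at 37 C, 5% CO2; luciferase detection reagent; luminescence decrease equals reduced growth.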
* hit, by the source's call; ? = inconclusive; / = no result shown; [ ] = remark or other dose. Calls follow the shape of the dose curve; as a rule, active = well fitted curve in the direction sought with a large enough effect; inconclusive = small, poorly fitted or top-dose-only effect, or another doubt; inactive = no such curve, though single readings can be large; an effect the other way counts as inactive or inconclusive. Unless noted, % is scaled to controls: 0 for no effect and ±100 for the full control effect; potency is read from the fitted curve at half-maximal effect.

SMILES	AmpC inh detg	HCV inhibitor	AmpC inh no detg	AMA1-RON2 inh	Pf growth 48h	Pf growth 96h
Cc1cc(C)nc(N2CCC(C(=O)Nc3ccc(Oc4ccccc4)cc3)CC2)n1	1%	?	?	2%	-8%	12µM*
CC1CN(Cc2c(O)ccc3c2oc(=O)c2ccccc23)CC(C)O1 (stereo not drawn)	0%	?	11%	?	6.6µM*	2.3µM*
CC1CCc2nc(NC(=O)CSc3nc4ccccc4o3)sc2C1 (stereo not drawn)	?	11µM*	-29%	51%	290%	/
O=C(Nc1ccc(Cl)cc1)c1csc(-c2ccncc2)n1	1%	5%	-26%	-4%	-7%	-3%
CCOC(=O)c1c(N)nn(C(=O)C(C)(C)C)c1-c1ccccc1	1%	-4%	-21%	2%	9%	0%
CC1C=CCC2C(=O)N(c3ccccc3OC(=O)c3ccco3)C(=O)C12 (stereo not drawn)	-2%	7%	0%	0%	40%	-9%
O=c1ccc2cc3ccoc3c(O)c2o1	/	1µM*	-16%	7%	/	/
CC(C)c1ccc(S(=O)(=O)N2CCN(CC(=O)Nc3ccccc3C(F)(F)F)CC2)cc1	3%	/	/	/	/	/
CCOC(=O)N1CCC(n2c(SCC(=O)NCc3ccco3)nc3ccsc3c2=O)CC1	1%	?	24%	-1%	13µM*	?
COc1cc(S(=O)(=O)NCC2COCCO2)ccc1-n1cnnn1 (stereo not drawn)	-2%	11%	-26%	2%	-17%	12µM*
O=C(N/N=C/c1ccc(Cl)c([N+](=O)[O-])c1)c1ccc2nc[nH]c2c1	-7%	8%	-42%	-15%	3.3µM*	?
CCc1ccc2ncc3c(-c4ccccc4)nn(-c4ccccc4)c3c2c1	-7%	/	/	/	/	/
Cc1cc(C)n(-c2nc(SCCN(C)C)c3c4c(sc3n2)COC(C)(C)C4)n1	-3%	7.9µM*	13%	6%	1.9µM*	1.5µM*
Cc1ccc(N=Nc2c(C)[nH]n(C(N)=S)c2=O)cc1C	-4%	31%	-35%	49%	?	-23%
CCN1C(=O)[C@H]2[C@@H](c3ccc(-c4ccc(OC)cc4)c(OC)c3)N[C@@](Cc3ccccc3)(C(=O)OC)[C@H]2C1=O	/	?	29%	-2%	/	/
Cc1cccc(N=Cc2c(O)n(-c3ccccc3C)c(=O)[nH]c2=O)c1	4%	4%	-1%	-19%	/	7%
CC1=C(c2ccc(C)c(C)c2)S(=O)(=O)N(Cc2ccc(C(=O)Nc3cc(F)ccc3F)cc2)C1=O	-11%	/	/	/	/	/
CCc1ccc(NC(=O)CCC(=O)N2CCSc3ccccc32)cc1	-9%	-23%	-5%	10%	-4%	-12%
COc1ccc(-c2noc(-c3ccc(NCc4ccccc4OC)c([N+](=O)[O-])c3)n2)cc1	-1%	/	/	/	/	/
COc1cccc(C(=O)CN2CCN(S(=O)(=O)c3ccc(Cl)cc3)CC2)c1	8%	/	/	/	/	/
COc1cc(CN(C(=O)c2ccco2)c2ccc(C)cc2)ccc1O	-10%	4%	1%	-3%	12µM*	?
CC1CCN(c2oc(-c3ccco3)nc2S(=O)(=O)c2ccccc2)CC1	-11%	-8%	-3%	?	-17%	4.7µM*
O=C(CCCn1c(=O)[nH]c2ccccc2c1=O)NCCSCc1ccccc1	1%	-22%	-12%	-8%	?	-7%
COc1ccc(-c2noc(CC(=O)Nc3cc(OC)ccc3OC)n2)cc1	0%	/	/	/	/	/
NS(=O)(=O)c1ccc2c(c1)C(=NO)c1cc(S(N)(=O)=O)ccc1-2	-13%	-7%	-17%	-1%	6%	-26%
SMILES	AmpC inh detg	HCV inhibitor	AmpC inh no detg	AMA1-RON2 inh	Pf growth 48h	Pf growth 96h
CCOc1ccccc1N1C(=O)CN(Cc2ccc(OC)c(OC)c2)C1=S	2%	13µM*	32%	-4%	1%[0.00184 µM]	-28%
O=C(Nc1nc(-c2cccnc2)cs1)c1ccc([N+](=O)[O-])cc1	9%	?	-25%	-6%	4.7µM*	12µM*
c1ccc2nc(-c3ccc4c(c3)OCO4)ccc2c1	-2%	-9%	-31%	17%	292%	240%
CCCCC(=O)O[C@]1(C(=O)CO)CCC2C3CCC4=CC(=O)CCC4(C)C3C(O)CC21C (stereo partly drawn)	/	/	/	/	-8%	?
CCOc1ccc(S(=O)(=O)N2CCCCC2)cc1NC(=O)C1CCC1	?	-15%	-17%	9%	1%	0%
CNC1CCCN(c2c(F)cc3c(=O)c(C(=O)O)cn(C4CC4)c3c2OC)C1 (stereo not drawn)	/	/	/	/	4.8µM*	4.3µM*
CCNC(=O)[C@@H]1CCCN1C(=O)[C@H](CCCN=C(N)N)NC(=O)[C@H](CC(C)C)NC(=O)[C@@H](Cc1c[nH]c2ccccc12)NC(=O)[C@H](Cc1ccc(O)cc1)NC(=O)[C@H](CO)NC(=O)[C@H](Cc1c[nH]c2ccccc12)NC(=O)[C@H](Cc1cnc[nH]1)NC(=O)[C@@H]1CCC(=O)N1	/	/	/	/	1.3µM*	1.5µM*
Fc1ccc(-n2ncc3c(Nc4ccc(Oc5ccc(Cl)cc5)cc4)ncnc32)cc1	5%	/	/	/	/	/
COc1ccc(C(=O)N2c3ccc(C)cc3C(C)(c3ccccc3)CC2(C)C)cc1 (stereo not drawn)	15%	/	/	/	/	/
Cn1nnc2c(NCc3c(F)cccc3F)ncnc21	-1%	/	/	/	/	/
COc1ccc(C)cc1NC(=O)NCCn1nnc2cc(S(=O)(=O)N(C)C)ccc21	-5%	/	/	/	/	/
CC(C)S(=O)(=O)c1csc(C(=O)Nc2ccc(F)cc2)c1N	3%	3.2µM*	-16%	-26%	228%	328%
O=C(CN1C(=O)COc2ccccc21)N1CCc2ccccc2C1	-12%	5%	-19%	-5%	1%	10µM*
CC(C)C(=O)NC(c1ccccc1Cl)c1c(O)ccc2ccccc12 (stereo not drawn)	4%	-11%	-30%	20%	9.3µM*	4.7µM*
O=C(COC(=O)c1ccc(O)cc1O)NC12CC3CC(CC(C3)C1)C2	-5%	13µM*	-43%	-7%	?	-7%
c1ccc2c(c1)[nH]c1c(N3CCN(C4CCCCC4)CC3)ncnc12	1%	-9%	-29%	3%	14%	5%
O=C(NCCC1=CCCCC1)c1ccc2c(c1)N(Cc1ccc(Cl)cc1)C(=O)c1ccccc1S2(=O)=O	-5%	/	/	/	/	/
COC(=O)c1ccccc1NC(=O)C(C)Oc1ccccc1 (stereo not drawn)	0%	-14%	-21%	-14%	7.4µM*	1%

Source: PubChem BioAssay (National Center for Advancing Translational Sciences (NCATS))
